# Hits are enriched below; roughly 2.8% of the tested compounds scored in any of these assays.
# HIF act: HIF pathway transcriptional activation; activation, % at 7.5 µM (by protocol); AID 1910; 300,000 tested, 0.32% active; U2OS HRE-luciferase reporter, luminescence; normalized: DMSO 0%, desferrioxamine 100%;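 active means mean activation of at least 10% of the iron chelator positive control signal, with at least half of replicates also reaching 10%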
# p-CIP stab down: p/CIP protein destabilization; F442A p/CIP-EGFP cells, EGFP fluorescence, 16 h; decrease of EGFP signal, % at 10 µM; AID 1984; 290,000 tested, 0.01% active; Q05BA5;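 active means EGFP signal decrease of at least 30% at 10 µM or well 3 SD below plate mean, unless failing retest; inactive means the rest, including hits failing retest or dose response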
# AHR activator: activates the human aryl hydrocarbon receptor; P35869; AHR-responsive luciferase reporter cells, luminescence; activation, % at 5 µM; 320,000 tested, 2.5% active; in the data active means activation above about 47%;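 further: 0% = vehicle wells and 100% = reference agonist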
# PolyA inhibitor: yeast polyadenylation inhibition; S. cerevisiae SKY197-pL101 polyadenylation reporter, beta-gal luminescence; efflux-impaired pdr1/pdr3 knockout yeast; score 100 = 6 SD above DMSO; activity score, % at 12 µM; 300,000 tested, 0.02% active;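 active means lowest replicate activity score at least 50, where 100 means six control SD above control mean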;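 further: yeast exposed to compound for 9 h at 30 °C; higher score means more reporter readthrough which indicates perturbed polyadenylation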
# Platelet DG rel: modulates dense granule release in human platelets | human platelet-rich plasma, SFLLRN dense granule ATP release, luminescence | inhibition, %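 (compounds screened at 7.5 µM in platelet-rich plasma)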 | 300,000 tested, 0.22% active;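 active means mean replicate score, as percent of positive control, at or above 50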
# AHR act confirm: human AHR activation, confirmation; activation, % at 9 µM; 2,300 tested, 87% active; human cells, AHR-responsive luciferase reporter, luminescence; shares compounds with AHR activator; in the data active means activation above about 49%;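 further: HepG2 hepatoma cells carrying a DRE-driven firefly luciferase reporter; 0% = vehicle wells and 100% = reference agonist wells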
# PXR act counter: activates human PXR in AHR activator counter-screen; shares compounds with AHR activator; cell-based PXR reporter, luciferase luminescence; activation, % at 11.6 µM; 2,300 tested, 88% active; AID 434939; in the data active means activation above about 11%;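 further: human hepatoma DPX-2 cells expressing full-length human PXR; 0% = DMSO and 100% = reference agonist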
# Target sequence (O75469 whole entry, looked up): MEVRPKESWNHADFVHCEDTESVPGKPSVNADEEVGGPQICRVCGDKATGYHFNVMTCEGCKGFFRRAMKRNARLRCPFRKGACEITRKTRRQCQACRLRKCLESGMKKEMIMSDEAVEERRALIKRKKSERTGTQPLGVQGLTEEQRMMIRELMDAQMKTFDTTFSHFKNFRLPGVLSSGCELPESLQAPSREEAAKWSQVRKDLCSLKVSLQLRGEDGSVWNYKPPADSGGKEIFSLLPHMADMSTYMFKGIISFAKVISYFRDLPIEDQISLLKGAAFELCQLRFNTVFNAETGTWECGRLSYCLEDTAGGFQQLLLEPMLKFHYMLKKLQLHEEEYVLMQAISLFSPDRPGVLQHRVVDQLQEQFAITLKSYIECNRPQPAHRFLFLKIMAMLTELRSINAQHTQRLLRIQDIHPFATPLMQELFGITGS
# Numbers without * were called inactive; · = no result given; + = active, no number.
SMILES,HIF act,p-CIP stab down,AHR activator,PolyA inhibitor,Platelet DG rel,AHR act confirm,PXR act counter
Cc1cc(C)cc(OCC(=O)N(Cc2ccc(N(C)C)cc2)C2CCS(=O)(=O)C2)c1 (stereo unspecified),-0.1,10.3,20.2,-0.7,19.0,·,·
CCOc1ccc(OCC)c(NC(=O)c2[nH]c(C)c(C(C)=O)c2C)c1,-24.8,-9.2,79.7*,-22.5,-5.0,94.6*,18.8*
CCOC(=O)c1ccc(NC(=O)COc2cc(=O)n(CC)c3ccccc23)cc1,0.1,7.6,4.0,13.1,-2.4,·,·
CC(=O)NC1(NC(C)=O)CCN(C)CC1,-1.1,-7.3,-0.3,1.7,0.3,·,·
CC12CCC(=O)N1C(C(=O)Nc1nc3ccc(Cl)cc3s1)CS2 (stereo unspecified),2.5,·,127.1*,-2.2,8.0,109.5*,65.3*
O=c1c(-c2ccccc2)n[nH]c2ccccc12,2.0,9.2,117.2*,-4.0,-13.7,81.2*,25.7*
CC1CN(C(=O)COC(=O)c2ccc(C#N)cc2)CC(C)O1 (stereo unspecified),-0.2,-1.5,-0.7,7.6,-1.5,·,·
O=C(OCCOc1cccc(Cl)c1)c1ccc2ncsc2c1,2.9,-21.9,-0.4,15.9,3.9,·,·
COC(=O)Nc1nnc(-c2ccccc2OC)s1,1.8,9.7,107.0*,-21.4,-7.6,139.6*,16.8*
COc1cc(CC(=O)Nc2nccs2)cc(OC)c1OC,-0.7,-5.0,-0.4,15.9,-3.1,·,·
CCOC(=O)Nc1nnc(-c2ccccc2OC)s1,0.6,3.8,98.2*,-0.5,11.2,125.3*,29.2*
O=C1C=C(c2ccc(Br)c3ccccc23)C[C@@H](c2ccc3c(c2)OCO3)C1,·,·,88.9*,·,·,95.4*,32.4*
O=C(Nc1ccon1)c1csc2c1CCCC2,0.6,-2.4,8.2,-12.4,-2.4,·,·
COc1ccc(CN2CC[C@H]3C=CCc4cccc(c43)C2)cc1,·,·,82.5*,·,·,9.5,26.1*
O=C(Cc1coc2ccc3ccccc3c12)Nc1nccs1,0.7,-14.4,79.3*,-37.7,0.8,92.7*,21.9*
c1ccc2c(c1)nc(N1CCOCC1)c1nnnn12,2.4,-2.8,21.6,7.0,-0.5,·,·
O=C(/C=C/c1c[nH]c2ccccc12)c1ccccc1,3.2,-6.0,92.9*,-16.5,-0.6,105.4*,28.2*
COC(=O)c1c(-c2ccsc2)sc2ccc(-c3cc(OC)c(OC)c(OC)c3)cc12,·,·,27.9,·,·,·,·
CCN(CC)S(=O)(=O)c1cccc(C(=O)Nc2ccc3c(c2)OCO3)c1,2.7,-16.4,165.2*,-7.3,-0.7,102.8*,134.0*
O=C(NC(=S)Nc1ccc(CN2CCOCC2)cc1)c1ccc(-c2cccc(Cl)c2)o1,-0.2,-1.6,90.3*,-15.7,-4.3,66.7*,20.1*
CS(=O)(=O)N(CC(=O)N1CCc2ccccc2C1)c1ccccc1Br,0.1,-2.4,0.6,-3.9,0.0,·,·
COc1ccccc1NC(=O)c1ccc(SCC(=O)NCc2ccccc2Cl)c([N+](=O)[O-])c1,-0.8,-5.8,99.4*,6.3,-4.7,120.3*,135.5*
Nc1nc(-c2ccccc2)nc2sc3c(c12)CCCC3,1.3,-1.1,92.4*,-38.1,-10.9,88.8*,54.5*
CN(C)c1cc(-c2ccc(Br)cc2)oc(=O)c1Cl,-0.4,-0.3,85.2*,-4.7,9.9,70.0*,22.2*
COc1ccc(Cl)cc1C(=O)NCCCn1ccnc1,-10.4,-3.3,22.0,-8.8,-2.4,·,·
SMILES,HIF act,p-CIP stab down,AHR activator,PolyA inhibitor,Platelet DG rel,AHR act confirm,PXR act counter
COc1ccc(S(=O)(=O)N2CCN(Cc3cc(=O)n4ccccc4n3)CC2)cc1,·,·,-1.5,·,·,·,·
Cc1[nH]c2ccccc2c1C(=O)COc1ccccc1,1.2,-11.3,135.0*,-7.2,2.5,127.9*,30.0*
Cc1cc(Cl)n2ncc(-c3ccccc3)c2n1,1.3,-1.3,0.1,11.4,-2.6,·,·
Cc1ccc(-c2nnc3n2N=C(c2ccc(Br)cc2)CS3)cc1,-0.3,8.0,6.5,2.7,-1.8,·,·
C(=C\c1ccc2ccccc2n1)/c1ccccc1,-4.0,2.3,41.4,-22.7,45.0,·,·
CCN(Cc1ccncc1)C(=O)c1ccc2c(c1)S(=O)(=O)c1ccccc1C2=O,-0.3,-4.8,1.8,3.1,4.6,·,·
CCn1c2ccccc2c2cc(NC(=O)CSc3nnnn3-c3ccccc3)ccc21,-0.1,-3.1,81.6*,7.4,-9.3,133.5*,+
Cc1cccc2cc3c(NC(=O)CC(C)C)nn(C)c3nc12,-0.2,4.1,36.5,-2.1,-3.6,·,·
Cc1oc2ccc(O)cc2c1C(=O)OC(C)C,0.8,-0.9,-2.7,-9.3,-0.3,·,·
CC1=C(C(N)=O)C(c2cccs2)n2nc(-c3cccc(C)c3)nc2N1 (stereo unspecified),-0.2,·,6.8,-13.9,0.2,·,·
O=S1OCCN1c1ccccc1 (stereo unspecified),0.1,-8.0,-2.0,-0.4,-14.6,·,·
Cc1cc2c(Nc3ccc(C(=O)O)cc3)ncnc2s1,-2.5,-4.7,0.2,20.7,-4.5,·,·
O=C(NCC(=O)N1CCN(S(=O)(=O)/C=C/c2ccccc2)CC1)c1ccc(Cl)cc1,0.0,9.1,-0.6,-6.5,1.0,·,·
CN(C)S(=O)(=O)c1cccc(NC(=O)c2ccc3c(c2)OCCO3)c1,3.9,·,102.3*,13.2,-40.1,91.5*,110.2*
O=C(Nc1ccc(Cl)cc1F)c1cccc2ccccc12,-0.1,7.0,100.2*,-1.2,-3.2,119.0*,11.9*
O=C(O)c1cccc([N+](=O)[O-])c1C(=O)Nc1cccc2ccccc12,-0.6,1.4,83.8*,-2.8,-0.1,32.2,0.9
COc1ccccc1Nc1nc(N)nc(CN2CCc3ccccc3C2)n1,-0.3,8.4,12.0,28.7,5.8,·,·
O=C(NNC(=O)c1cc2cc3ccccc3nc2s1)c1ccc(F)cc1,0.5,-6.4,91.4*,19.2,38.7,45.7,12.0*
CSc1nc(N)c2c3c(sc2n1)COC(C(C)C)C3 (stereo unspecified),0.0,-0.1,96.6*,-13.5,-28.6,109.5*,18.3*
O=C(Nc1nc2ccccc2s1)c1cccc(N2C(=O)CCC2=O)c1,2.1,-24.5,34.0,3.7,8.3,·,·
CSc1nsc(SC)c1NC(=O)OCC1CCCO1 (stereo unspecified),-0.5,-4.4,0.1,4.1,-7.3,·,·
Cc1nc(NCCc2ccc(F)cc2)c(C#N)c(C)c1[N+](=O)[O-],-0.1,-9.5,108.2*,-13.2,-3.2,112.8*,23.8*
CN(C)C(=O)OCc1c(-c2ccccc2)ncc2ccccc12,·,·,1.4,·,·,·,·
CCCCNc1c(-c2ccc(-c3cccc(Cl)c3)cc2)nc2ccc(Cl)cn12,·,·,79.5*,·,·,33.3,14.0*
CCOc1ccccc1C(=O)Nc1nnc(CC)s1,1.0,-5.9,96.3*,28.4,4.1,69.8*,22.2*

# High-throughput results as filed in PubChem.
